The record followed here is paper PMC7862700, “An all-to-all approach to the identification of sequence-specific readers for epigenetic DNA modifications on cytosine”.

Common to all, as to assay: DAPPL (digital affinity profiling via proximity ligation, sequencing); 10 mM Tris-HCl pH 7.5, 50 mM NaCl, 1 mM DTT, 4% glycerol, room temperature, 30 min; GST-TFs on glutathione beads, 16-mer random dsDNA library, 0.1% formaldehyde crosslink after washing; high values mean tight binding
One test concerns the target T1, FEV (Homo sapiens, UniProt Q99581 1-238).
T1 sequence: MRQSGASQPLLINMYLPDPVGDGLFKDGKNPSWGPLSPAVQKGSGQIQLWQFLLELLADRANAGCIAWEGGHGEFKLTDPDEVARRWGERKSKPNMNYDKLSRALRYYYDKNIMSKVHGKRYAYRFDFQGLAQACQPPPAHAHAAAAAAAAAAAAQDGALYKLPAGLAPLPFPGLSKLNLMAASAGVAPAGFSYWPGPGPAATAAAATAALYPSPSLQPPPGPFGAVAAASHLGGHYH
To be noted: protein: recombinant; tags: N-terminal GST; dsDNA, one strand shown. The procedure, abridged:
(§1)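 Yeast served to express human transcription factors as GST fusions, which were then captured on glutathione beads and labelled with DNA barcodes. Pooled with a tag-only sample, they were incubated with 200 nmole of a 16-mer random double-stranded DNA library for 30 min at room temperature in Tris/NaCl/DTT/glycerol buffer, washed, crosslinked with 0.1% formaldehyde, ligated by proximity, amplified by PCR and sequenced. Dividing each hexamer's read frequency for a factor by its frequency for the tag-only sample gives the binding signal.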

The target of the next test is ETV5 (Homo sapiens, UniProt P41161 1-510). To be noted: protein: recombinant; tags: N-terminal GST; dsDNA, one strand shown. The procedure, abridged: as §1
Sequence of ETV5 (P41161 whole entry): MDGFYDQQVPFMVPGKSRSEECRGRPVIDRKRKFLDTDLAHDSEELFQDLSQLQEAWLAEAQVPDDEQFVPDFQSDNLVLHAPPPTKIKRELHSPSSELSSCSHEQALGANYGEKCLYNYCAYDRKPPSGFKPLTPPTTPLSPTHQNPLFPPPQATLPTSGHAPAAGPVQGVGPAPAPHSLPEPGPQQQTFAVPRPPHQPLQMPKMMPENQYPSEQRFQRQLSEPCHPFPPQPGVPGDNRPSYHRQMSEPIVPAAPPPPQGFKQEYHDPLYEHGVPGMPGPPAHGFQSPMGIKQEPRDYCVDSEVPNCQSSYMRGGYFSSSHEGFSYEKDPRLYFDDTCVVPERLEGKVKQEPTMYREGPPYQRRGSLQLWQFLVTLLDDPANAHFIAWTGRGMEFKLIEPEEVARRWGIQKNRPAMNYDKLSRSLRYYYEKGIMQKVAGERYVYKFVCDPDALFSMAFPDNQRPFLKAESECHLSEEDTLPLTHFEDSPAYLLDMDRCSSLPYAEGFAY
For another test, the target named is HSF1 (Homo sapiens, UniProt Q00613 1-529). Particulars: protein: recombinant; tags: N-terminal GST; chain copies: 3; dsDNA, one strand shown. The essentials:
as §1

A further test has as its target T2, SPIC (Homo sapiens, UniProt Q8N5J4 1-248).
T2 sequence: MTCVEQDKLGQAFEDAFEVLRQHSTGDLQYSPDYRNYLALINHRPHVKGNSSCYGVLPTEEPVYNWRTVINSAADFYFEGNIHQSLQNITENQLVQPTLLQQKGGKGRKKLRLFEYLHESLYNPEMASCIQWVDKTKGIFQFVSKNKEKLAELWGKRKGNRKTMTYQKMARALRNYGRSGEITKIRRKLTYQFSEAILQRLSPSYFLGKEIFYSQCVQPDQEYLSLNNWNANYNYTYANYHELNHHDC
Particulars: protein: recombinant; tags: N-terminal GST; dsDNA, one strand shown. The procedure, abridged: as §1

The next test has as its target ELF4 (Homo sapiens, UniProt Q99607 1-663). To be noted: protein: recombinant; tags: N-terminal GST; dsDNA, one strand shown. The essentials: as §1
Another test addresses T3, ELK4 (Homo sapiens, UniProt P28324-2 1-405).
T3 sequence: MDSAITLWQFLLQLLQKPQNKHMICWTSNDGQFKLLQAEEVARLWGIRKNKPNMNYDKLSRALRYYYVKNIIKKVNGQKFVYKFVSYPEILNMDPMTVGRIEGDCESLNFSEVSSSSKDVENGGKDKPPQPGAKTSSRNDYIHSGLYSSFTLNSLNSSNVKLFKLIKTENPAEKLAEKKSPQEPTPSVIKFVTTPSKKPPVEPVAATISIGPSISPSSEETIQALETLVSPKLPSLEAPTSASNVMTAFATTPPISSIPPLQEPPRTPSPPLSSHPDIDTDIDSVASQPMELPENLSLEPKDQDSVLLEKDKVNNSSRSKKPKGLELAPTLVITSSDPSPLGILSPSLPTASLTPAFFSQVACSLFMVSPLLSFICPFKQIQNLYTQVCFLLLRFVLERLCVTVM
To be noted: protein: recombinant; tags: N-terminal GST; dsDNA, one strand shown. The essentials:
as §1

For another test, the target named is T4, ETV2 (Homo sapiens, UniProt O00321 1-342).
T4 sequence: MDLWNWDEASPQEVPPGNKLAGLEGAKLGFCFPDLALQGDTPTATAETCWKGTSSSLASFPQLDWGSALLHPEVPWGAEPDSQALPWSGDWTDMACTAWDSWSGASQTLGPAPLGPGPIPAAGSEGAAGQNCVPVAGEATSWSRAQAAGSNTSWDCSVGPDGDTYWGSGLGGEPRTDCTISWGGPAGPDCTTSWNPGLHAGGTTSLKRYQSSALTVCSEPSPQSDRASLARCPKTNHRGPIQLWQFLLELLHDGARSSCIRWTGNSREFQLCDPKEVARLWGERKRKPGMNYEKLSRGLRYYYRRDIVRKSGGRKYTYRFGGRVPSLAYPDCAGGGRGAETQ
To be noted: protein: recombinant; tags: N-terminal GST; dsDNA, one strand shown. The essentials:
as §1

Another test deals with T5, ELF3 (Homo sapiens, UniProt P78545 1-371).
T5 sequence: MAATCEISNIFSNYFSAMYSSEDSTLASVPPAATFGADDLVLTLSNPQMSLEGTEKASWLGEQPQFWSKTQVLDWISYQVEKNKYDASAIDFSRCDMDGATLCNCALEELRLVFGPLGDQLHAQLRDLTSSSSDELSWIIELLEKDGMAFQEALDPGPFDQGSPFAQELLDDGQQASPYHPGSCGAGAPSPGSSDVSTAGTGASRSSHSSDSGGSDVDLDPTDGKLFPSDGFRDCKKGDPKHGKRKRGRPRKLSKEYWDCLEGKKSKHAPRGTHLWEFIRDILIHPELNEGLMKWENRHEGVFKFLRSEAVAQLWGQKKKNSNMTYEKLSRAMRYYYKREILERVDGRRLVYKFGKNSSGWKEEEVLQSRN
To be noted: protein: recombinant; tags: N-terminal GST; dsDNA, one strand shown. The essentials:
as §1

For the next test, the target named is CRX (Homo sapiens, UniProt O43186 1-299). Particulars: protein: recombinant; tags: N-terminal GST; dsDNA, one strand shown. The procedure, abridged:
as §1

A further test concerns the target ETV1 (Homo sapiens, UniProt P50549 1-477). Particulars: protein: recombinant; tags: N-terminal GST; dsDNA, one strand shown. The procedure, abridged: as §1
Another test concerns the target T6, ERF (Homo sapiens, UniProt P50548 1-548).
T6 sequence: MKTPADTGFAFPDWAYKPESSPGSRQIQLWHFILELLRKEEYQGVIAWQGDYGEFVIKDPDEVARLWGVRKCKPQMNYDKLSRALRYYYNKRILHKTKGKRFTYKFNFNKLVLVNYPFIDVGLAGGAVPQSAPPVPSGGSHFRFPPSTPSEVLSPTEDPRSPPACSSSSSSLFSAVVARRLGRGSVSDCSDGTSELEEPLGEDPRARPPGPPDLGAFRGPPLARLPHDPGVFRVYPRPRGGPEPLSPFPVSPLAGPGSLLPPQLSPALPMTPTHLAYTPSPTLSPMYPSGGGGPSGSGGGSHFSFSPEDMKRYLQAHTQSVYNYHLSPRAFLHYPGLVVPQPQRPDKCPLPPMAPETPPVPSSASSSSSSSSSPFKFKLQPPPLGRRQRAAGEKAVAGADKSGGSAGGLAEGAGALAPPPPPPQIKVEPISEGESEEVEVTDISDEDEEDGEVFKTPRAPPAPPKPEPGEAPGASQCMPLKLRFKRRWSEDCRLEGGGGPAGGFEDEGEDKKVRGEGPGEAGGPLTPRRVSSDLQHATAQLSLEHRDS
To be noted: protein: recombinant; tags: N-terminal GST; dsDNA, one strand shown. The procedure, abridged: as §1

A further test addresses T7, ETV3L (Homo sapiens, UniProt Q6ZN32 1-361).
T7 sequence: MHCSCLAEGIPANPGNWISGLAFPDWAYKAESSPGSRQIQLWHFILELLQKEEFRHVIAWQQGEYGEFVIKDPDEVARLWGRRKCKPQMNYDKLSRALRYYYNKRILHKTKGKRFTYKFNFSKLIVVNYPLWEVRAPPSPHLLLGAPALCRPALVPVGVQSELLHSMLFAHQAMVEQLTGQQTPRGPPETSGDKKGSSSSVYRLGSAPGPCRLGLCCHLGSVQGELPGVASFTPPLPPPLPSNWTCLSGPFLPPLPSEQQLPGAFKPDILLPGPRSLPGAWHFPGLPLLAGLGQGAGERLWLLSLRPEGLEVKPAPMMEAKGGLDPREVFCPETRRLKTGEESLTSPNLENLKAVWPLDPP
Particulars: protein: recombinant; tags: N-terminal GST; dsDNA, one strand shown. The procedure, abridged:
as §1

The next test concerns the target T8, ETS2 (Homo sapiens, UniProt P15036 1-469).
T8 sequence: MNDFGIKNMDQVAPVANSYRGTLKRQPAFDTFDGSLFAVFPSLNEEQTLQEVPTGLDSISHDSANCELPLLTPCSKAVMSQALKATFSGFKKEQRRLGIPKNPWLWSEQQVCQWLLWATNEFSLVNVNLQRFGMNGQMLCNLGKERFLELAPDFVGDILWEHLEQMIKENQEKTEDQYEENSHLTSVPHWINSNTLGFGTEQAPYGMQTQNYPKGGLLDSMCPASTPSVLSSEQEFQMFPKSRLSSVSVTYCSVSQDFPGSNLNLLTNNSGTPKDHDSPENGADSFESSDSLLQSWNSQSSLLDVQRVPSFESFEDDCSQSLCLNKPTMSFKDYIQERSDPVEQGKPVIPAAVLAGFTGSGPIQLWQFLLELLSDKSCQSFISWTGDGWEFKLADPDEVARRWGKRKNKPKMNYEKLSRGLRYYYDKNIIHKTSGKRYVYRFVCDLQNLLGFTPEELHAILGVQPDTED
Particulars: protein: recombinant; tags: N-terminal GST; dsDNA, one strand shown. The procedure, abridged:
as §1

In another test the target is T9, SPDEF (Homo sapiens, UniProt O95238 1-335).
T9 sequence: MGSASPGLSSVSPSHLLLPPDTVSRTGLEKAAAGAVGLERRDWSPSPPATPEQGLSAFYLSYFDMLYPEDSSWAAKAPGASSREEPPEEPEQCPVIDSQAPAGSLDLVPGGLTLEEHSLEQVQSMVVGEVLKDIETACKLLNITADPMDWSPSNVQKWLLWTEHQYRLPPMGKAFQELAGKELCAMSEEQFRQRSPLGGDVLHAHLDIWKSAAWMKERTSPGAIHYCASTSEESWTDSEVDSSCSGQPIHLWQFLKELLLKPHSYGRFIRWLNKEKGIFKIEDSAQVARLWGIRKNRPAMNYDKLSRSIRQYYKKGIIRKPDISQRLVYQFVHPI
Particulars: protein: recombinant; tags: N-terminal GST; dsDNA, one strand shown. The essentials: as §1

The target in another test is T10, ETV7 (Homo sapiens, UniProt Q9Y603 1-341).
T10 sequence: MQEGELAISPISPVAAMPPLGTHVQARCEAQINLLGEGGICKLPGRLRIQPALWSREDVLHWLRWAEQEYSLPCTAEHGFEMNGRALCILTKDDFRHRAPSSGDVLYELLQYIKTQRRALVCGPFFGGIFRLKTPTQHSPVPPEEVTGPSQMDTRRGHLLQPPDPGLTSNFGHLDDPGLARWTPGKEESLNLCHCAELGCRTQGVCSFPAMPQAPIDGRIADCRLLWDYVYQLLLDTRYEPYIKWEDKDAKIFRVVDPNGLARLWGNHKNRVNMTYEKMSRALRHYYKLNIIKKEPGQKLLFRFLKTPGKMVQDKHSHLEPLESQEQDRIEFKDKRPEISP
To be noted: protein: recombinant; tags: N-terminal GST; dsDNA, one strand shown. The essentials: as §1

Another test deals with T11, ELF5 (Homo sapiens, UniProt Q9UKW6-2 1-255).
T11 sequence: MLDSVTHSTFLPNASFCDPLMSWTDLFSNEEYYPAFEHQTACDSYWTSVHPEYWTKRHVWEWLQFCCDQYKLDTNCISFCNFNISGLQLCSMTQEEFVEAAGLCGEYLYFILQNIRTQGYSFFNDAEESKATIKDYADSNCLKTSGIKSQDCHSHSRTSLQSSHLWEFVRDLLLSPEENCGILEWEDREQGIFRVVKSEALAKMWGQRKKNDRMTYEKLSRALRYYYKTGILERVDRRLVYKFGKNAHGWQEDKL
To be noted: protein: recombinant; tags: N-terminal GST; dsDNA, one strand shown. The procedure, abridged:
as §1

For the next test, the target named is T12, ETV3 (Homo sapiens, UniProt P41162-2 1-143).
T12 sequence: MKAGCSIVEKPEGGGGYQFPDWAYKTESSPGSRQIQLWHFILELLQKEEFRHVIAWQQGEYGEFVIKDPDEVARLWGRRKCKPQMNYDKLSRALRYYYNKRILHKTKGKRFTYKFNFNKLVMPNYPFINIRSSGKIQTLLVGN
Particulars: protein: recombinant; tags: N-terminal GST; dsDNA, one strand shown. The essentials: as §1

For another test, the target named is ETV6 (Homo sapiens, UniProt P41212 1-452). Particulars: protein: recombinant; tags: N-terminal GST; dsDNA, one strand shown. The essentials: as §1
Sequence of ETV6 (P41212 whole entry): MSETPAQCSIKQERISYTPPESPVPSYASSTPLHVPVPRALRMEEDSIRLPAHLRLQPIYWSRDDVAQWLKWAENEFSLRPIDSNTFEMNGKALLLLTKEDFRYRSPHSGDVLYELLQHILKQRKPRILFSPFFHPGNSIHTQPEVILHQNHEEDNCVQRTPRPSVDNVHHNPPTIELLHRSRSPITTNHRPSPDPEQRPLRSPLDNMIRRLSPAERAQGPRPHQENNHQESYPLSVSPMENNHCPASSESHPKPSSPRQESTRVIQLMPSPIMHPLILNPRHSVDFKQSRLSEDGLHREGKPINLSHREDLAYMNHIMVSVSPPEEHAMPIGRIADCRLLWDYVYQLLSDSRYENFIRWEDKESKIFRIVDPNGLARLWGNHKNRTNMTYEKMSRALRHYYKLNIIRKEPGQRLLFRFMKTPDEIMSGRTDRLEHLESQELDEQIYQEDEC

Sequence of CRX (O43186 whole entry): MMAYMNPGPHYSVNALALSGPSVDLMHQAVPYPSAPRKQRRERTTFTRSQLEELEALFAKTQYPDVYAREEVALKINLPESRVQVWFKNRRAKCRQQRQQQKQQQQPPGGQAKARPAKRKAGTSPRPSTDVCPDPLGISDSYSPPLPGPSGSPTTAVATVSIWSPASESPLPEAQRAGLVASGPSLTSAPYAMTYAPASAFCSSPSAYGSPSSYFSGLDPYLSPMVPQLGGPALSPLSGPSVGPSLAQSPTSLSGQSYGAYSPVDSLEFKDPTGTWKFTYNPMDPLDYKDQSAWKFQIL
Sequence of ELF4 (Q99607 whole entry): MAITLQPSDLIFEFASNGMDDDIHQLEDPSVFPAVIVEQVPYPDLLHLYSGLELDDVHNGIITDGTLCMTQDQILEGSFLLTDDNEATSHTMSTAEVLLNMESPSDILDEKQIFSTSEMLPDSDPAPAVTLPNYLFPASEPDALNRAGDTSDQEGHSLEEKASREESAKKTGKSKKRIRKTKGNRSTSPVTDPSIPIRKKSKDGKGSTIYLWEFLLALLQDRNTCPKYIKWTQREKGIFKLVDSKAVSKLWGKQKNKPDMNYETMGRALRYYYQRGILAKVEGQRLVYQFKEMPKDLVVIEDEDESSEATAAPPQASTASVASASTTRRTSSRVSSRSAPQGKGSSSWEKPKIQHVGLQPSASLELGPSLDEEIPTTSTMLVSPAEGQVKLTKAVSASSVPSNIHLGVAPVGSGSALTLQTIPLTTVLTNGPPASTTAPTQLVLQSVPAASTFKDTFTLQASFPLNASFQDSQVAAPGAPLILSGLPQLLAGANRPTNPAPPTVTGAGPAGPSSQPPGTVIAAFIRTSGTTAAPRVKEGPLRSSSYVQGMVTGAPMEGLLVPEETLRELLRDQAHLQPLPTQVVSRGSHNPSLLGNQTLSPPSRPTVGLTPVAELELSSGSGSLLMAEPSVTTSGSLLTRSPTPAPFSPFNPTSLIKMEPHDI
Sequence of ETV1 (P50549 whole entry): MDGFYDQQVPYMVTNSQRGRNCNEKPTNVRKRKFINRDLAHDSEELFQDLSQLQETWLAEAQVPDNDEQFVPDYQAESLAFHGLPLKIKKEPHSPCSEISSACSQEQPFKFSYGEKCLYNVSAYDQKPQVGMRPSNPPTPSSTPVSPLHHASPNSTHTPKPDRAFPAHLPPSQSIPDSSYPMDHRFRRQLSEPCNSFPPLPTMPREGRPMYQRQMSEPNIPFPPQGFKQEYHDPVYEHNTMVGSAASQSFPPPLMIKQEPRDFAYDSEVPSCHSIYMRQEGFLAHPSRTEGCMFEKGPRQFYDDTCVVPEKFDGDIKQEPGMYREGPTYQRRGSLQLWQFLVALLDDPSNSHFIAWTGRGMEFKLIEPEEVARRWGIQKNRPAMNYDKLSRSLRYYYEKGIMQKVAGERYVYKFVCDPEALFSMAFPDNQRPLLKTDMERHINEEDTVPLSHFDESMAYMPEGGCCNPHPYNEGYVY
Sequence of HSF1 (Q00613 whole entry): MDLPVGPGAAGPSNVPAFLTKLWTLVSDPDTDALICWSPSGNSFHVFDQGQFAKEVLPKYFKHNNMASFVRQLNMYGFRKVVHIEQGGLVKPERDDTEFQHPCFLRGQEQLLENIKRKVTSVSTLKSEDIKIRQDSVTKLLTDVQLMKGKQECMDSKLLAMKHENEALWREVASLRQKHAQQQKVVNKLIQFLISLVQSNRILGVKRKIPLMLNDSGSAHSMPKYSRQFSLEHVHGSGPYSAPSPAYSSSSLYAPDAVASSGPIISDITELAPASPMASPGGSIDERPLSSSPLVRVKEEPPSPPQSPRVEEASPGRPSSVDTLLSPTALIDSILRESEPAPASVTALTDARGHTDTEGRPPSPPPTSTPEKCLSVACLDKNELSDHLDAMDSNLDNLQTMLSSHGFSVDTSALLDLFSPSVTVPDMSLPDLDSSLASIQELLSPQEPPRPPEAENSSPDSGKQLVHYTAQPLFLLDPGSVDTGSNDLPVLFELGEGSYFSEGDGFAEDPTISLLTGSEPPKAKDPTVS

Turning to AAAGCA, the binding signal is 1.07 fold enrichment (6-mer frequency, TF over GST control) with FEV; 1.06 fold enrichment (6-mer frequency, TF over GST control) with ETV5; 1.04 fold enrichment (6-mer frequency, TF over GST control) in the test with HSF1; 1.01 fold enrichment (6-mer frequency, TF over GST control) with SPIC; 1.09 fold enrichment (6-mer frequency, TF over GST control) with ELF4; 1.14 fold enrichment (6-mer frequency, TF over GST control) in the test with ELK4. Further, the binding signal in the test with ETV2 is 1.11 fold enrichment (6-mer frequency, TF over GST control); in the test with ELF3 it was 1.02 fold enrichment (6-mer frequency, TF over GST control); with CRX, 1.06 fold enrichment (6-mer frequency, TF over GST control); with ETV1 it was 1.06 fold enrichment (6-mer frequency, TF over GST control); with ERF, 1.1 fold enrichment (6-mer frequency, TF over GST control); in the test with ETV3L, 1.1 fold enrichment (6-mer frequency, TF over GST control). For the same sequence, the binding signal in the test with ETS2 was 1.05 fold enrichment (6-mer frequency, TF over GST control); with SPDEF it was 1.06 fold enrichment (6-mer frequency, TF over GST control); in the test with ETV7, 1.15 fold enrichment (6-mer frequency, TF over GST control); with ELF5, 1.07 fold enrichment (6-mer frequency, TF over GST control); with ETV3, 1.07 fold enrichment (6-mer frequency, TF over GST control); in the test with ETV6, 1.05 fold enrichment (6-mer frequency, TF over GST control).
